In PubChem BioAssay (NCI):
This is part of a sample that, as a whole, favours compounds with a hit. Of some 83,000 tested, about 20% had one in any assay.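 Growth was measured after 48 h exposure to one concentration of compound in 96-well plates. Values under 10 count as active.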 Values without a mark were called inactive. Activity calls are given as the source filed them.

Legend:
Test in all cases: NCI-60 one-dose screen, 48 h (100 = growth as untreated, 0 = no growth, -100 = all killed)
[1] = tested on: SR leukemia; conditions: 10 µM unless noted
[2] = tested on: RPMI-8226 leukemia; conditions: 10 µM unless noted
[3] = tested on: OVCAR-8 ovarian; conditions: 10 µM unless noted
[4] = tested on: OVCAR-5 ovarian; conditions: 10 µM unless noted
[5] = tested on: OVCAR-4 ovarian; conditions: 10 µM unless noted
[6] = tested on: SK-OV-3 ovarian; conditions: 10 µM unless noted
[7] = tested on: IGROV1 ovarian; conditions: 10 µM unless noted
[8] = tested on: OVCAR-3 ovarian; conditions: 10 µM unless noted
[9] = tested on: HS 578T breast; conditions: 10 µM
[10] = tested on: NCI/ADR-RES ovarian; conditions: 10 µM unless noted
[11] = tested on: T-47D breast; conditions: 10 µM unless noted
[12] = tested on: BT-549 breast; conditions: 10 µM unless noted
[13] = tested on: MDA-MB-435 melanoma; conditions: 10 µM unless noted
[14] = tested on: SW-620 colon; conditions: 10 µM unless noted
[15] = tested on: MCF7 breast; conditions: 10 µM unless noted
[16] = tested on: HCT-116 colon; conditions: 10 µM unless noted
[17] = tested on: HCC-2998 colon; conditions: 10 µM unless noted
[18] = tested on: KM12 colon; conditions: 10 µM unless noted

SMILES: COc1ccc2c(c1)CCCC21C(=O)Nc2ccccc21 (stereo not given)
- growth [1]: 80.5%
- growth [2]: 96.9%
- growth [3]: 95.5%
- growth [4]: 106%
- growth [5]: 98.8%
- growth [6]: 100%
- growth [7]: 102%
- growth [8]: 69.6%
- growth [9]: 107%
- growth [10]: 104%
- growth [11]: 85.2%
- growth [12]: 101%
- growth [13]: 101%
- growth [14]: 107%
- growth [15]: 95.7%
- growth [16]: 102%
- growth [17]: 112%
- growth [18]: 97.5%

SMILES: CC(CN1CCN(C)CC1)CN1c2ccccc2Sc2ccc(C(F)(F)F)cc21 (stereo not given)
- growth [1]: -23.2% (active)
- growth [2]: 71.3%
- growth [3]: 71.9%
- growth [4]: 68%
- growth [5]: 54.5%
- growth [6]: 92.4%
- growth [7]: 10.9%
- growth [8]: 42.9%
- growth [9]: 60.7%
- growth [10]: 52.8%
- growth [11]: 63.4%
- growth [12]: 61.4%
- growth [13]: 27.3%
- growth [14]: 22.6%
- growth [15]: 46.4%
- growth [16]: 21.6%
- growth [17]: -16.7% (active)
- growth [18]: 31.2%

SMILES: CCCCCCCCCCCCCCCCS(=O)(=O)Nc1cc(C(=O)NN)cc(C(=O)NN)c1
- growth [1]: 56.9%
- growth [2]: 68%
- growth [3]: 77.5%
- growth [4]: 68.3%
- growth [5]: 48.1%
- growth [6]: 69.8%
- growth [7]: 66.3%
- growth [8]: 47.2%
- growth [9]: 81.2%
- growth [10]: 102%
- growth [11]: 42%
- growth [12]: 61.5%
- growth [13]: 89.9%
- growth [14]: 96%
- growth [15]: 72.1%
- growth [16]: 71.3%
- growth [17]: 48.2%
- growth [18]: 73%

SMILES: Cc1cc2nc3c(=O)[nH]c(=O)nc-3n(CC=O)c2cc1C
- growth [1]: 129%
- growth [2]: 140%
- growth [3]: 121%
- growth [4]: 96.2%
- growth [5]: 100%
- growth [6]: 106%
- growth [7]: 88.7%
- growth [8]: 106%
- growth [9]: 101%
- growth [10]: 111%
- growth [11]: 100%
- growth [12]: 113%
- growth [13]: 92.2%
- growth [14]: 99.9%
- growth [15]: 99%
- growth [16]: 106%
- growth [17]: 111%
- growth [18]: 107%

SMILES: [Ag].[Ag].[NH-]S(=O)(=O)c1ccc(N=Nc2cc(N=Nc3ccc(S([NH-])(=O)=O)cc3)c3c(NC(=O)C(Cl)Cl)cccc3c2OC(=O)C(Cl)Cl)cc1.[c-]1nccs1.[c-]1nccs1
- growth [1]: 72.1%
- growth [2]: 83.5%
- growth [3]: 68.3%
- growth [4]: 120%
- growth [5]: 110%
- growth [6]: 114%
- growth [7]: 76.2%
- growth [8]: 72.7%
- growth [9]: 76.3%
- growth [10]: 90.4%
- growth [11]: 7.8% (active)
- growth [12]: 104%
- growth [13]: 87.2%
- growth [14]: 58.7%
- growth [15]: 50.8%
- growth [16]: 65.4%
- growth [17]: 99.1%
- growth [18]: 80.9%

SMILES: NC(=O)c1noc(C(=O)c2ccccc2)c1N
- growth [1]: 90.8%
- growth [2]: 99.4%
- growth [3]: 97.3%
- growth [4]: 100%
- growth [5]: 89.4%
- growth [6]: 107%
- growth [7]: 90.4%
- growth [8]: 96.9%
- growth [9]: 112%
- growth [10]: 112%
- growth [11]: 100%
- growth [12]: 98.2%
- growth [13]: 95.6%
- growth [14]: 101%
- growth [15]: 97.3%
- growth [16]: 85.4%
- growth [17]: 119%
- growth [18]: 98.7%

SMILES: N=C(N)c1ccc(-c2ccc(-c3cc(Cl)cc(Cl)c3)o2)nc1
- growth [1]: -27.4% (active)
- growth [2]: -45.2% (active)
- growth [3]: -49.4% (active)
- growth [4]: -62.3% (active)
- growth [5]: -57.7% (active)
- growth [6]: -86.5% (active)
- growth [7]: -41.3% (active)
- growth [8]: -95.2% (active)
- growth [9]: 83.4%
- growth [10]: -29.8% (active)
- growth [11]: -66.1% (active)
- growth [12]: 91.2%
- growth [13]: -78.1% (active)
- growth [14]: -82.7% (active)
- growth [15]: -67.1% (active)
- growth [16]: -74% (active)
- growth [17]: -41.9% (active)

SMILES: Cc1ccc(NC(=O)c2[nH]c(SCCN(C)C)nc2-c2ccc(F)cc2)cc1C#Cc1cnc2cccnn12
- growth [1]: -35.9% (active)
- growth [2]: -6.17% (active)
- growth [3]: -12.2% (active)
- growth [4]: 11.6%
- growth [5]: -59.2% (active)
- growth [6]: 98.5%
- growth [7]: 78.6%
- growth [8]: 102%
- growth [9]: 88.3%
- growth [10]: 11.1%
- growth [11]: 84.2%
- growth [12]: 94.8%
- growth [13]: 25.7%
- growth [14]: 0.0547% (active)
- growth [15]: 23.1%
- growth [16]: -64.3% (active)
- growth [17]: 96.3%
- growth [18]: -6.46% (active)

SMILES: COc1ccc2nc(NC(=O)/C(=C/c3cc(OC)c(OC)c(OC)c3)c3ccc(OC)c(OC)c3)sc2c1
- growth [1]: 73%
- growth [2]: 96.6%
- growth [3]: 90%
- growth [4]: 91.9%
- growth [5]: 93.4%
- growth [6]: 104%
- growth [7]: 81.6%
- growth [8]: 84.4%
- growth [9]: 103%
- growth [10]: 89%
- growth [11]: 74.4%
- growth [12]: 101%
- growth [13]: 101%
- growth [14]: 102%
- growth [15]: 87.1%
- growth [16]: 96.3%
- growth [17]: 113%
- growth [18]: 101%

SMILES: COc1ccc([C@@H]2[C@@H](Cl)C(=O)N2c2cc(OC)c(OC)c(OC)c2)cc1C
- growth [1]: 9.63% (active)
- growth [2]: 8.48% (active)
- growth [3]: 14.8%
- growth [4]: 59.7%
- growth [5]: 39.1%
- growth [6]: 30.4%
- growth [7]: 31.6%
- growth [8]: -5.67% (active)
- growth [9]: 47.9%
- growth [10]: 16%
- growth [11]: 77.7%
- growth [12]: 6.51% (active)
- growth [13]: -33.7% (active)
- growth [14]: 26.7%
- growth [15]: 20.5%
- growth [16]: 3.33% (active)
- growth [17]: 19.5%
- growth [18]: 12.8%

SMILES: CCOCC(O)(c1ccc(Cl)cc1)c1ccc(Cl)cc1
- growth [1]: 100%
- growth [2]: 107%
- growth [3]: 103%
- growth [4]: 84.4%
- growth [5]: 112%
- growth [6]: 105%
- growth [7]: 101%
- growth [8]: 112%
- growth [9]: 109%
- growth [10]: 99.7%
- growth [11]: 98.5%
- growth [12]: 115%
- growth [13]: 102%
- growth [14]: 97.4%
- growth [15]: 110%
- growth [16]: 93%
- growth [17]: 109%
- growth [18]: 90.4%

SMILES: O=C(O)c1ccccc1N=Cc1ccccc1
- growth [1]: 95.9%
- growth [2]: 101%
- growth [3]: 106%
- growth [4]: 108%
- growth [5]: 107%
- growth [6]: 104%
- growth [7]: 101%
- growth [8]: 115%
- growth [9]: 106%
- growth [10]: 100%
- growth [11]: 101%
- growth [12]: 112%
- growth [13]: 95.2%
- growth [14]: 107%
- growth [15]: 109%
- growth [16]: 101%
- growth [17]: 102%
- growth [18]: 105%

SMILES: O=c1cc(N2CCOCC2)oc2c(-c3ccc4c(c3)OCCO4)csc12
- growth [1]: 13.9%
- growth [2]: -0.399% (active)
- growth [3]: 13.8%
- growth [4]: 18.1%
- growth [5]: 11.5%
- growth [6]: -17.3% (active)
- growth [7]: -9.54% (active)
- growth [8]: 19.1%
- growth [9]: -7.53% (active)
- growth [10]: 16.5%
- growth [11]: -15% (active)
- growth [12]: 5.39% (active)
- growth [13]: 14.7%
- growth [14]: 37.6%
- growth [15]: 7.92% (active)
- growth [16]: 14.4%
- growth [17]: 33.2%
- growth [18]: 31.7%

SMILES: COc1cccc2nc(Nc3cccc(NC(=O)c4cc(N5CCOCC5)cc(C(F)(F)F)c4)c3)ccc12
- growth [1]: 74.4%
- growth [2]: 31.9%
- growth [3]: 52.2%
- growth [4]: 97.5%
- growth [5]: 61.9%
- growth [6]: 88.9%
- growth [7]: 40.4%
- growth [8]: 78%
- growth [9]: 67%
- growth [10]: 59.7%
- growth [11]: 42.4%
- growth [12]: 78.6%
- growth [13]: 55.3%
- growth [14]: 95.8%
- growth [15]: 45.2%
- growth [16]: 41.9%
- growth [17]: 76.9%
- growth [18]: 52.3%

SMILES: Cc1ccc(N=CNN=C(N)N)cc1
- growth [1]: 76.9%
- growth [2]: 99.4%
- growth [3]: 91%
- growth [4]: 99.5%
- growth [5]: 94.5%
- growth [6]: 104%
- growth [7]: 103%
- growth [8]: 112%
- growth [9]: 140%
- growth [10]: 108%
- growth [11]: 98.8%
- growth [12]: 108%
- growth [13]: 112%
- growth [14]: 108%
- growth [15]: 99%
- growth [16]: 103%
- growth [17]: 108%
- growth [18]: 107%

SMILES: CCC(C)C1NC(=O)c2nc(oc2-c2ccccc2)-c2csc(n2)-c2csc(n2)-c2nc(oc2C)-c2coc(n2)CNC(=O)C(C(C)CC)NC1=O (stereo not given)
- growth [1]: -47.8% (active)
- growth [2]: -63.5% (active)
- growth [3]: -62% (active)
- growth [4]: -86.1% (active)
- growth [5]: -80.6% (active)
- growth [6]: -89.2% (active)
- growth [7]: -71.5% (active)
- growth [8]: -88% (active)
- growth [9]: -57.3% (active)
- growth [10]: 12.3%
- growth [11]: -62.5% (active)
- growth [12]: -78.4% (active)
- growth [13]: -87.5% (active)
- growth [14]: -82.6% (active)
- growth [15]: -68.6% (active)
- growth [16]: -59% (active)
- growth [17]: -80.1% (active)
- growth [18]: -73.9% (active)

SMILES: Clc1cn2cc(-c3ccc(Cl)c(Cl)c3Cl)nc2s1
- growth [1]: 75.5%
- growth [2]: 108%
- growth [3]: 99.5%
- growth [4]: 87.8%
- growth [5]: 100%
- growth [6]: 103%
- growth [7]: 55.7%
- growth [8]: 101%
- growth [9]: 104%
- growth [10]: 110%
- growth [11]: 71.8%
- growth [12]: 129%
- growth [13]: 88.1%
- growth [14]: 111%
- growth [15]: 87.8%
- growth [16]: 96.9%
- growth [17]: 106%
- growth [18]: 111%
